Values joined by “and” are separate entries in the source; they are usually repeats but may differ in a detail not shown here. Equal entries are not always repeated. Where two headings read alike, the source gives them in different places.
Legend:
[1] = tested on: TTK; conditions: concentration: 1 μM, replicates: in singlicate; n = 1
[2] = tested on: TXK; conditions: n = 1
[3] = tested on: TYK2(JH1domain-catalytic); conditions: n = 1
[4] = tested on: TYK2(JH2domain-pseudokinase); conditions: n = 1
[5] = tested on: TYRO3; conditions: n = 1
[6] = tested on: ULK1; conditions: concentration: 1 μM, replicates: in singlicate; n = 1
[7] = tested on: ULK2; conditions: n = 1
[8] = tested on: ULK3; conditions: n = 1
[9] = tested on: T1, VEGFR2; conditions: n = 1
T1 construct: gene KDR

[10] = tested on: T2, VPS34; conditions: n = 1
T2 construct: gene PIK3C3

[11] = tested on: VRK2; conditions: concentration: 1 μM, replicates: in singlicate; n = 1
[12] = tested on: WEE1; conditions: n = 1
[13] = tested on: WEE2; conditions: n = 1
[14] = tested on: WNK1; conditions: n = 1
[15] = tested on: WNK2; conditions: n = 1
[16] = tested on: WNK3; conditions: n = 1
[17] = tested on: WNK4; conditions: n = 1
[18] = tested on: T3, YANK1; conditions: n = 1
T3 construct: gene STK32A

[19] = tested on: T4, YANK2; conditions: n = 1
T4 construct: gene STK32B

[20] = tested on: T5, YANK3; conditions: n = 1
T5 construct: gene STK32C

[21] = concentration: 1 μM, replicates: in singlicate
[22] = concentration: 1 μM,replicates: in singlicate, 1 µM
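Further: KINOMEscan kinase panel screen.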

SMILES: CC(C)(C)c1ccc(C(=O)Nc2cn3cc(Cl)ccc3n2)cc1
- %Inh [1]: 0%
- %Inh [2, 21]: 0%
- %Inh [3, 21]: 0%
- %Inh [4, 21]: 0%
- %Inh [5, 21]: 9%
- %Inh [6]: 0%
- %Inh [7, 21]: 0%
- %Inh [8, 21]: 10%
- %Inh [9, 21]: 12%
- %Inh [10, 21]: 13%
- %Inh [11]: 0%
- %Inh [12, 21]: 0%
- %Inh [13, 21]: 0%
- %Inh [14, 21]: 0%
- %Inh [15, 21]: 0%
- %Inh [16, 21]: 0%
- %Inh [17, 21]: 0%
- %Inh [18, 21]: 0%
- %Inh [19, 21]: 0%
- %Inh [20, 21]: 3%

SMILES: COc1ccc(CNC(=O)NC2CCN(c3ccnc(Nc4cc(OC)c(OC)c(OC)c4)n3)C2)cc1 (stereo not shown) [GSK1379748]
- %Inh [1]: 0%
- %Inh [2, 21]: 8%
- %Inh [3, 21]: 48%
- %Inh [4, 21]: 31%
- %Inh [5, 21]: 0%
- %Inh [6]: 0%
- %Inh [7, 21]: 0%
- %Inh [8, 21]: 86%
- %Inh [9, 21]: 4%
- %Inh [10, 21]: 7%
- %Inh [11]: 14%
- %Inh [12, 21]: 5%
- %Inh [13, 21]: 0%
- %Inh [14, 21]: 7%
- %Inh [15, 21]: 30%
- %Inh [16, 21]: 30%
- %Inh [17, 21]: 52%
- %Inh [18, 21]: 0%
- %Inh [19, 21]: 0%
- %Inh [20, 21]: 0%

SMILES: Cn1ccc2ncnc(Oc3ccc(NC(=O)Nc4ccccc4)cc3)c21
- %Inh [1]: 0%
- %Inh [2, 21]: 1%
- %Inh [3, 21]: 0%
- %Inh [4, 21]: 0%
- %Inh [5, 21]: 0%
- %Inh [6]: 0%
- %Inh [7, 21]: 0%
- %Inh [8, 21]: 3%
- %Inh [9, 21]: 97.8%
- %Inh [10, 21]: 0%
- %Inh [11]: 0%
- %Inh [12, 21]: 0%
- %Inh [13, 21]: 0%
- %Inh [14, 21]: 0%
- %Inh [15, 21]: 0%
- %Inh [16, 21]: 0%
- %Inh [17, 21]: 1%
- %Inh [18, 21]: 17%
- %Inh [19, 21]: 0%
- %Inh [20, 21]: 0%

SMILES: NC(=O)c1nnc2ccccc2c1N
- %Inh [1]: 12%
- %Inh [2, 21]: 4%
- %Inh [3, 21]: 44%
- %Inh [4, 21]: 38%
- %Inh [5, 21]: 2%
- %Inh [6]: 24%
- %Inh [7, 21]: 0%
- %Inh [8, 21]: 29%
- %Inh [9, 21]: 16%
- %Inh [10, 21]: 20%
- %Inh [11]: 4%
- %Inh [12, 21]: 9%
- %Inh [13, 21]: 20%
- %Inh [14, 21]: 8%
- %Inh [15, 21]: 0%
- %Inh [16, 21]: 0%
- %Inh [17, 21]: 9%
- %Inh [18, 21]: 23%
- %Inh [19, 21]: 0%
- %Inh [20, 21]: 0%

SMILES: COc1cc2nccc(Nc3ccc(NC(=O)c4ccc(C)cc4)c(O)c3)c2cc1OC.Cl [GW440132]
- %Inh [1]: 0%
- %Inh [2, 21]: 10%
- %Inh [3, 21]: 0%
- %Inh [4, 21]: 1%
- %Inh [5, 21]: 0%
- %Inh [6]: 21%
- %Inh [7, 21]: 0%
- %Inh [8, 21]: 7%
- %Inh [9, 21]: 0%
- %Inh [10, 21]: 14%
- %Inh [11]: 0%
- %Inh [12, 21]: 2%
- %Inh [13, 21]: 11%
- %Inh [14, 21]: 7%
- %Inh [15, 21]: 14%
- %Inh [16, 21]: 14%
- %Inh [17, 21]: 0%
- %Inh [18, 21]: 11%
- %Inh [19, 21]: 0%
- %Inh [20, 21]: 16%

SMILES: CC(C)(C)c1ccc(C(=O)Nc2cn3cc(-c4cccnc4)ccc3n2)cc1
- %Inh [1]: 9%
- %Inh [2, 21]: 18%
- %Inh [3, 21]: 0%
- %Inh [4, 21]: 19%
- %Inh [5, 21]: 11%
- %Inh [6]: 0%
- %Inh [7, 21]: 14%
- %Inh [8, 21]: 33%
- %Inh [9, 21]: 0%
- %Inh [10, 21]: 12%
- %Inh [11]: 0%
- %Inh [12, 21]: 0%
- %Inh [13, 21]: 0%
- %Inh [14, 21]: 0%
- %Inh [15, 21]: 36%
- %Inh [16, 21]: 0%
- %Inh [17, 21]: 26%
- %Inh [18, 21]: 3%
- %Inh [19, 21]: 0%
- %Inh [20, 21]: 20%

SMILES: O=C(Nc1n[nH]c2nc(-c3nccs3)c(Br)cc12)C1CC1 [SB-742251]
- %Inh [1]: 0%
- %Inh [2, 21]: 0%
- %Inh [3, 21]: 36%
- %Inh [4, 21]: 77%
- %Inh [5, 21]: 0%
- %Inh [6]: 21%
- %Inh [7, 21]: 7%
- %Inh [8, 21]: 0%
- %Inh [9, 21]: 0%
- %Inh [10, 21]: 0%
- %Inh [11]: 0%
- %Inh [12, 21]: 16%
- %Inh [13, 21]: 7%
- %Inh [14, 21]: 23%
- %Inh [15, 21]: 2%
- %Inh [16, 21]: 35%
- %Inh [17, 21]: 51%
- %Inh [18, 21]: 6%
- %Inh [19, 21]: 0%
- %Inh [20, 21]: 7%

SMILES: CSc1nn2c(=O)cc(N3CCOCC3)nc2n1Cc1cccc(C(F)(F)F)c1C [GSK2363608]
- %Inh [1]: 0%
- %Inh [2, 22]: 10% and 0%
- %Inh [3, 22]: 51% and 72%
- %Inh [4, 22]: 16% and 8%
- %Inh [5, 22]: 0% and 18%
- %Inh [6]: 15%
- %Inh [7, 22]: 5% and 0%
- %Inh [8, 22]: 15% and 0%
- %Inh [9, 22]: 8% and 0%
- %Inh [10, 22]: 94.7% and 96.7%
- %Inh [11]: 0%
- %Inh [12, 22]: 15% and 11%
- %Inh [13, 22]: 9% and 10%
- %Inh [14, 22]: 13% and 7%
- %Inh [15, 22]: 14% and 22%
- %Inh [16, 22]: 24% and 10%
- %Inh [17, 22]: 1% and 4%
- %Inh [18, 22]: 0% and 3%
- %Inh [19, 22]: 8% and 0%
- %Inh [20, 22]: 0% and 68%

SMILES: Cc1cccc(-c2nc(-c3ccc(S(C)(=O)=O)cc3)sc2-c2ccnc(NCCc3ccccc3)c2)c1
- %Inh [1]: 10%
- %Inh [2, 21]: 6%
- %Inh [3, 21]: 0%
- %Inh [4, 21]: 18%
- %Inh [5, 21]: 0%
- %Inh [6]: 0%
- %Inh [7, 21]: 8%
- %Inh [8, 21]: 0%
- %Inh [9, 21]: 0%
- %Inh [10, 21]: 82%
- %Inh [11]: 0%
- %Inh [12, 21]: 0%
- %Inh [13, 21]: 9%
- %Inh [14, 21]: 0%
- %Inh [15, 21]: 0%
- %Inh [16, 21]: 0%
- %Inh [17, 21]: 0%
- %Inh [18, 21]: 0%
- %Inh [19, 21]: 13%
- %Inh [20, 21]: 14%

SMILES: Fc1cccc(COc2nnc(-c3ccc4c(c3)CCO4)o2)c1
- %Inh [1]: 14%
- %Inh [2, 21]: 0%
- %Inh [3, 21]: 3%
- %Inh [4, 21]: 6%
- %Inh [5, 21]: 0%
- %Inh [6]: 0%
- %Inh [7, 21]: 14%
- %Inh [8, 21]: 0%
- %Inh [9, 21]: 25%
- %Inh [10, 21]: 17%
- %Inh [11]: 0%
- %Inh [12, 21]: 0%
- %Inh [13, 21]: 19%
- %Inh [14, 21]: 0%
- %Inh [15, 21]: 0%
- %Inh [16, 21]: 0%
- %Inh [17, 21]: 0%
- %Inh [18, 21]: 0%
- %Inh [19, 21]: 0%
- %Inh [20, 21]: 19%

SMILES: Cc1c(Cn2ccn3c(=O)cc(N4CCOCC4)nc23)cccc1C(F)(F)F [GSK2289044]
- %Inh [1]: 1%
- %Inh [2, 21]: 0%
- %Inh [3, 21]: 0%
- %Inh [4, 21]: 0%
- %Inh [5, 21]: 0%
- %Inh [6]: 7%
- %Inh [7, 21]: 0%
- %Inh [8, 21]: 0%
- %Inh [9, 21]: 1%
- %Inh [10, 21]: 95.1%
- %Inh [11]: 0%
- %Inh [12, 21]: 0%
- %Inh [13, 21]: 0%
- %Inh [14, 21]: 0%
- %Inh [15, 21]: 0%
- %Inh [16, 21]: 14%
- %Inh [17, 21]: 0%
- %Inh [18, 21]: 9%
- %Inh [19, 21]: 1%
- %Inh [20, 21]: 31%

— paper PMC5540273 (PLoS ONE, 2017)
